Test results published in PubChem BioAssay (EPA / NIEHS).
Records with an inconclusive call do not appear. Activity calls are given as the source filed them. How the source made its calls: active means hit-call score of the fitted dose curve at least 0.9, where 1 is the maximum; inconclusive means response in the unintended direction; inactive means score below 0.9.

Experiments:
[1] = TOX21_p53_BLA_p2_viability: Viability Assessment in the Tox21 HCT-116 p53 Agonism Beta-lactamase Assay, Phase 2 (AID 2283591);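 further: compound exposure lasted 16 h at 37 °C; actives lower the ATP signal meaning cytotoxicity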
Method in brief: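 HCT116 p53-bla cells, 4000/well, dosed after 5 h plating (217-fold dilution of DMSO stocks) and incubated 16 h at 37C. Viability taken as cellular ATP by CellTiter-Glo luminescence after 30 min RT; signal loss marks cytotoxicity.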

[2] = TOX21_p53_BLA_p3_viability: Viability Assessment in the Tox21 HCT-116 p53 Agonism Beta-lactamase Assay, Phase 3 (AID 2283593);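 further: cells exposed to compound for 16 h before reading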
Method in brief: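 HCT116 cells, 4000/well, dosed 5 h after plating by pin transfer (217-fold dilution from DMSO stock) and incubated 16 h at 37C, 5% CO2. Viability read as ATP luminescence with CellTiter-Glo after 30 min at room temperature.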

[3] = target: Cellular tumor antigen p53 (Homo sapiens) (UniProt P04637); test: TOX21_p53_BLA_p3_ratio: Tox21 HCT-116 p53 Agonism Beta-lactamase Assay, Ratio, Phase 3 (AID 2283596)
Chain of Cellular tumor antigen p53 (Homo sapiens) (P04637 whole entry, looked up): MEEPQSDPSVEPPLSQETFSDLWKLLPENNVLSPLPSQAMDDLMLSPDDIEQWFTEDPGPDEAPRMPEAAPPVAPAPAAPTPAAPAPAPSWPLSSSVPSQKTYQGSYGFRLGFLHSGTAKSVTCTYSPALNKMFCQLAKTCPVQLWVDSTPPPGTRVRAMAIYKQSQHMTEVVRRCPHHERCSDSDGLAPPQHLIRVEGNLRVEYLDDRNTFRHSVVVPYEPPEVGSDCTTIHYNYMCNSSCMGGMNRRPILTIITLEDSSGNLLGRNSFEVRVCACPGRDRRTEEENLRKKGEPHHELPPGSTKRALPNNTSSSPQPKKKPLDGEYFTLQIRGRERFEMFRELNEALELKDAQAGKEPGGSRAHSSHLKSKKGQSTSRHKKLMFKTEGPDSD
Method in brief: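 Cells were seeded at 4000/well, rested 5 h at 37C, then dosed with DMSO compound solutions (217-fold dilution) for 16 h. CCF4-AM substrate was loaded for 2 h at room temperature, and the 460/530 nm emission ratio was fitted for gain of signal versus DMSO.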

[4] = TOX21_p53_BLA_p4_viability: Viability Assessment in the Tox21 HCT-116 p53 Agonism Beta-lactamase Assay, Phase 4 (AID 2283597);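 further: hits lower the luminescence signal meaning cytotoxicity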
Method in brief: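 In this multiplexed secondary endpoint, HCT116 cells (4000 per well, compound at 5 h, 16 h treatment) received CellTiter-Glo after the beta-lactamase read. Luminescence after 30 min RT reflects ATP, and falling signal marks cytotoxicity.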

[5] = target: Cellular tumor antigen p53 (Homo sapiens) (UniProt P04637); test: TOX21_p53_BLA_p5_ratio: Tox21 HCT-116 p53 Agonism Beta-lactamase Assay, Ratio, Phase 5 (AID 2283599)
Method in brief: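 HCT-116 p53-bla cells (4000/well) plated 5 h, dosed with compound (217-fold DMSO dilution) for 16 h at 37 C; CCF4-AM substrate 2 h at room temperature. Activity is the 460/530 nm emission ratio (405 nm excitation), fitted in gain-of-signal direction versus DMSO.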

[6] = TOX21_p53_BLA_p5_viability: Viability Assessment in the Tox21 HCT-116 p53 Agonism Beta-lactamase Assay, Phase 5 (AID 2283600)
Method in brief: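 Here cell health was gauged by ATP levels in wells holding 4000 cells, each treated 16 h with DMSO-delivered compounds at 217-fold dilution; reduced luminescence marked toxicity.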

PGR (gene 5241) = PGR (gene 5241) (UniProt P06401); test: TOX21_PR_BLA_Followup_Antagonist_ratio: Tox21 HEK293 Progesterone Receptor (PR) Antagonism Beta-lactamase Follow-Up Assay, Ratio (AID 2283934);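 further: PR-UAS-bla HEK293T cells stimulated with 1 nM R5020 agonist for 16 hr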
Chain of PGR (gene 5241) (P06401 whole entry, looked up): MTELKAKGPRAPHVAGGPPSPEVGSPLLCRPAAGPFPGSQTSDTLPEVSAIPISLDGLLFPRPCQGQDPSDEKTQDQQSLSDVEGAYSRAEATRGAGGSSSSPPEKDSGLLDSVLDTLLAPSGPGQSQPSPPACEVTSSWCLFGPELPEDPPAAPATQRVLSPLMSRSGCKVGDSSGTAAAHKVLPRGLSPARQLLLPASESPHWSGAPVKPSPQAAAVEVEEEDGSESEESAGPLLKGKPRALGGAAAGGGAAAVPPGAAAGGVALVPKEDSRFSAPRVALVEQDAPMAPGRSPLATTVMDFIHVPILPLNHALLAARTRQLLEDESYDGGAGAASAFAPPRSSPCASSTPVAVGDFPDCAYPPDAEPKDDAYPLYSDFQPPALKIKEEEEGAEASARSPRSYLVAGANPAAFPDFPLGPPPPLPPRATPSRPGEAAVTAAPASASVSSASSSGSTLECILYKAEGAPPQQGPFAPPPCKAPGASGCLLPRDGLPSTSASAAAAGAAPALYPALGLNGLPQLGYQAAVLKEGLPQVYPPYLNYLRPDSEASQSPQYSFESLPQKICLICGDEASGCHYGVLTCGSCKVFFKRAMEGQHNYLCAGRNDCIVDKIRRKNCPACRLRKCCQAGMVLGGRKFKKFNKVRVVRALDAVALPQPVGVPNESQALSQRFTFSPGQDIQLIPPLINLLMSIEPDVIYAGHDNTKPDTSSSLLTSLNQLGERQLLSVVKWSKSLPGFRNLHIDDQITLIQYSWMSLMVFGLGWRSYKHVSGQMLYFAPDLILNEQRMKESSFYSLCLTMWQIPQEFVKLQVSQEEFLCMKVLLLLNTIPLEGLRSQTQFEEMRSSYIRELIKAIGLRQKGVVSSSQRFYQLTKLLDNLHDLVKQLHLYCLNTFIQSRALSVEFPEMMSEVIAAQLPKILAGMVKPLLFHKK
Method in brief: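 Measured in PR-UAS-bla HEK293T cells co-treated with compound and 1 nM promegestone for 16 hr; beta-lactamase ratio read after 2 h FRET substrate loading, with parallel CellTiter-Glo cytotoxicity.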

[7] = TOX21_PR_BLA_Followup_Agonist_viability: Viability Assessment in the Tox21 HEK293 Progesterone Receptor (PR) Agonism Beta-lactamase Follow-Up Assay (AID 2283935);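 further: signal loss means lower viability so actives are cytotoxic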
Method in brief: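 Viability is read as CellTiter-Glo luminescence, where loss of signal indicates cytotoxicity. The cells are PR-UAS-bla HEK293T given compounds for 16 hr at 37C and 5% CO2, in the same wells used for the bla readout.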

[8] = TOX21_PR_BLA_Followup_Antagonist_viability: Viability Assessment in the Tox21 HEK293 Progesterone Receptor (PR) Antagonism Beta-lactamase Follow-Up Assay (AID 2283936);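 further: cells exposed to compound with R5020 agonist for 16 h; hits lower the luminescence signal meaning cytotoxicity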
Method in brief: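 PR-UAS-bla HEK293T cells in medium with 2% charcoal-stripped FBS were treated with compounds plus R5020 for 16 hr at 37C. After the beta-lactamase read, CellTiter-Glo was added to the same wells and luminescence read after 30 min at room temperature.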

[9] = TOX21_PR_LUC_Followup_Agonist_viability: Viability Assessment in the Tox21 HEK293 Progesterone Receptor (PR) Agonism Luciferase Follow-Up Assay (AID 2283941);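 further: loss of signal means cytotoxicity so actives lower viability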
Method in brief: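 Seeding: HEK293-PR-A-luc, 3,000 cells/well, 5 h at 37C. Treatment: compound in DMSO, 16 h, 37C. Read: CellTiter-Glo ATP luminescence, signal loss taken as lower viability.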

[10] = target: Cellular tumor antigen p53 (Homo sapiens) (UniProt P04637); test: TOX21_p53_BLA_p4_ratio: Tox21 HCT-116 p53 Agonism Beta-lactamase Assay, Ratio, Phase 4 (AID 2283601)
Method in brief: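 HCT-116 p53 beta-lactamase reporter cells (4000/well) preincubated 5 h, then compound (217-fold dilution of DMSO stock) for 16 h at 37C. CCF4-AM substrate added 2 h at room temperature; 460/530 nm emission ratio fitted upward versus DMSO.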

Measured: AC50

C[C@]12CCC(=O)C=C1C=C[C@@H]1[C@@H]2CC[C@@]2(C)[C@H]1CC[C@@]21CCC(=O)O1
inactive: [1] | [2] | [3] | [4] | [5] | [6] | PGR (gene 5241) | [7] | [8] | [9]

Cc1cccc(C)c1NC(=O)CN1CCN(CCCC(c2ccc(F)cc2)c2ccc(F)cc2)CC1
inactive: [1] | [2] | [3] | [4] | [10]

C=CCN1CCCC1CNC(=O)c1cc(S(N)(=O)=O)cc(OC)c1OC (stereo not given)
inactive: [1] | [2] | [3] | [5] | [10]

OCCOCC#CCOCCO
inactive: [1] | [2] | [3] | [6] | [10]

Nc1ccccc1S(=O)(=O)c1ccccc1
inactive: [1] | [2] | [3] | [5] | [6] | [10] | PGR (gene 5241) | [7] | [9]

CSCCC(N)C(=O)O (stereo not given)
inactive: [1] | [2] | [3] | [5] | [10]

CCCCOc1cc(C(=O)NCCN(CC)CC)c2ccccc2n1
inactive: [1] | [2] | [3] | [4] | [10]

O=C(O)c1ccccc1Cl
inactive: [1] | [2] | [3] | [5] | [6] | [10]

COc1ccccc1OCC(O)CN1CCN(CC(=O)Nc2c(C)cccc2C)CC1 (stereo not given)
inactive: [1] | [2] | [3] | [4] | [10]

CC(COC(=O)c1ccccc1)OC(=O)c1ccccc1 (stereo not given)
inactive: [1] | [2] | [3] | [5] | [6] | [10]

COCC(=O)Nc1c(I)c(C(=O)NCC(O)CO)c(I)c(C(=O)N(C)CC(O)CO)c1I (stereo not given)
inactive: [1] | [2] | [3] | [6] | [10]

CCC(COC(=O)CCS)(COC(=O)CCS)COC(=O)CCS
inactive: [1] | [2] | [6]
active: [3] 72.1 µM

O=S(O)CNc1ccc(S(=O)(=O)c2ccc(NCS(=O)O)cc2)cc1
inactive: [1] | [2] | [3] | [6]

Brc1c(NC2=NCCN2)ccc2nccnc12
inactive: [1] | [2] | [3] | [5] | [6] | [10]

NC1CCN(c2cccc(Cl)n2)CC1
inactive: [1] | [2] | [3] | [5] | [6] | [10]

CC(N)C(=O)OC(C)(C)Cc1ccc(Cl)cc1 (stereo not given)
inactive: [1] | [2] | [3] | [6] | [10]

Cc1cccc2nccnc12
inactive: [1] | [2] | [3] | [5] | [10]

CCCCCCCCC(=O)Cl
inactive: [1] | [2] | [3] | [5] | [6]

C[n+]1ccccc1/C=N/O
inactive: [1] | [2] | [3] | [6]

CCN(CC)C(=O)N1CCN(C)CC1
inactive: [1] | [2] | [3] | [4] | [10]

CC(=O)OCC(=O)[C@@]1(OC(C)=O)[C@@H](C)C[C@H]2[C@@H]3C[C@H](F)C4=CC(=O)C=C[C@]4(C)[C@@]3(F)[C@@H](O)C[C@@]21C
inactive: [1] | [2] | [3] | [4] | [6] | PGR (gene 5241) | [7] | [8]

C1CCCC1
inactive: [1] | [2] | [3] | [5] | [6] | [10]

NCC1CCC(C(=O)O)CC1 (stereo not given)
inactive: [1] | [2] | [3] | [5] | [10]

COc1cc(OC)cc(OC)c1
inactive: [1] | [2] | [3] | [5] | [6] | [10]

OC[C@H]1O[C@H](O[C@H]2O[C@H](CO)[C@@H](O)[C@H](O)[C@H]2O)[C@H](O)[C@@H](O)[C@@H]1O
inactive: [1] | [2] | [3] | [5] | [6]

CC1CC(=O)NN=C1c1ccc(NCC(C)(C)NCC(O)COc2cc(Cl)ccc2C#N)cc1 (stereo not given)
inactive: [1] | [2] | [3] | [4] | [10]

NC[C@H]1O[C@H](O[C@H]2[C@H](O)[C@@H](O[C@H]3O[C@H](CO)[C@@H](O)[C@H](N)[C@H]3O)[C@H](N)C[C@@H]2N)[C@H](N)C[C@@H]1O
inactive: [1] | [2] | [3] | [5] | [10]

CO[C@H]1C[C@H](O[C@H]2[C@H](C)[C@@H](O[C@@H]3O[C@H](C)C[C@H](N(C)C)[C@H]3OC(C)=O)[C@@H](C)C[C@]3(CO3)C(=O)[C@H](C)[C@@H](OC(C)=O)[C@@H](C)[C@@H](C)OC(=O)[C@@H]2C)O[C@@H](C)[C@@H]1OC(C)=O
inactive: [1] | [2] | [3] | [5] | [6]

Cc1cccc(Oc2ccccc2)c1
inactive: [1] | [2] | [3] | [4] | [10]

CC(=O)OC(C)=O
inactive: [1] | [2] | [3] | [5] | [6]
